38 molecules from PubChem BioAssay AID977622 (Broad Institute, 2014) can be followed below.

A short description of experiment [1]: growth inhibition of wild-type GFP E. coli, dose response, h38 mutant RFP, cherry-pick (AID 977622). The note with it: activity change: E. coli mixed culture, total growth OD600 at 50 uM, at 50 µM.
The test system of experiment [2] is E. coli h38 humanized mutant ribosome RFP fluorescence, mixed culture, 24 h. Described as above. The note with it: h38 mutant RFP at 50 uM; at 50 µM.

The whole screen tested about 1,900 compounds, of which fewer than 10 were called active. Roughly 39% stayed inconclusive and do not appear here.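 Rule for the calls: active = Green signal of the normal strain falls at least twice as much as red signal of the resistant mutant, with overall culture growth loss under a set limit; inconclusive = no clear call, values can overlap the other calls; inactive = the rest.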 Only a sample is shown.

For the molecule `Cc1cc(C)nc(SCCC(=O)Nc2ccccc2Cl)n1`, the molecule was called inactive in experiment [1]. Moreover, in experiment [2], the activity change was determined as 4.04%.

Regarding `C=CCNc1ccc2c(c1)OC[C@H](CC(C)C)NS2(=O)=O`, the activity change in experiment [1] is -16.5%; in experiment [2] it was -12.1%. For the same molecule, the molecule was called inactive in experiment [1].

Regarding `CCCCCCCNC(=O)c1ccc(N2CCC3(CC2)OCCO3)c([N+](=O)[O-])c1`, in experiment [1], the activity change is -71.7% and the call was inactive. Also, the activity change in experiment [2] is 33.2%.

For `CCn1nc(C)cc1C(=O)N1CCCC(C(=O)c2ccc3ccccc3c2)C1` (centres undefined), in experiment [1], the activity change is -3.63% and the result was inactive. Also, in experiment [2], the activity change was found to be 3.47%.

Turning to `CSc1ccccc1C(=O)NCCc1ccc(S(=O)(=O)N2CCCCC2)cc1`, in experiment [1], the activity change is -6.73% and the molecule was classed as inactive.

As to `CCOc1ncccc1C(=O)OCC(=O)NCCCc1ccccc1`, the activity change in experiment [1] is -34.2%; in experiment [2] it was 13.1%. The molecule was classed as inactive in experiment [1].

Take `Cn1cc(CN2CCCC(C(=O)Nc3cccc(-c4cc5ccccc5[nH]4)c3)C2)cn1` (centres undefined): in experiment [1], the activity change was -25.9% and the molecule was called inactive. Besides, the activity change in experiment [2] is -29%.

For the molecule `COc1ccccc1CC(=O)NCCCc1ccccc1`, the activity change was determined as 0.195% in experiment [1] and 28.9% in experiment [2]. The molecule was classed as inactive in experiment [1].

`CN1C(=O)c2cc(NC(=O)c3cccc(F)c3)ccc2OC[C@H]2O[C@@H](CC(=O)NCC3CCCCC3)CC[C@@H]21`: in experiment [1], the activity change is -45.8% and the molecule was classed as inactive. For the same molecule, the activity change in experiment [2] is -19.3%.

For `C[C@H](CO)N1C[C@H](C)[C@H](CN(C)C(=O)Nc2ccc(F)cc2)Oc2c(NC(=O)Nc3ccccc3)cccc2C1=O`, in experiment [1], the activity change was -24.1% and the result was inactive. In addition, in experiment [2], the activity change stood at 16.4%.

Take `O=C(Nc1c(S(=O)(=O)c2ccc(Cl)cc2)csc1Br)c1ccccc1Cl`: in experiment [1], the activity change turned out to be 9.68% and the result was inactive. Moreover, the activity change in experiment [2] is 8.46%.

Consider `O=C(CCc1nc2ccccc2s1)OCC(=O)c1ccccc1`, for which, in experiment [1], the activity change is 6.3% and the call was inactive. Further, the activity change in experiment [2] is -0.655%.

As to `Cc1ccc2nc(N(CCN(C)C)C(=O)C3CCN(S(=O)(=O)c4cccs4)CC3)sc2c1`, in experiment [1], the activity change was -21.5% and the molecule was called inactive.

Regarding `Cc1cccc(-c2ccc([C@@H]3[C@@H](CO)N4CCCCN(S(=O)(=O)c5ccccc5C)C[C@@H]34)cc2)c1`, in experiment [1], the activity change is -8.54% and the molecule was classed as inactive. For the same molecule, in experiment [2], the activity change turned out to be 21%.

`COc1ccc(C#Cc2ccc([C@H]3[C@@H](CO)N4CCCCN(C(=O)Nc5cccc(F)c5)C[C@H]34)cc2)cc1`: in experiment [1], the activity change was -17.6% and the call was inactive. The activity change in experiment [2] is 73.7%.

`Cc1cc(C)n(CC(O)COc2ccc3ccccc3c2)n1` (centres undefined): in experiment [1], the activity change was found to be 4.91% and the molecule was called inactive. Also, the activity change in experiment [2] was found to be 10.9%.

Turning to `N#Cc1nc(COc2cccc(Cl)c2)oc1N1CCCC1`, in experiment [1], the activity change is -6.55% and the call was inactive.

As to `COc1ccc(CC(=O)NCc2csc(-c3cccs3)n2)cc1OC`, in experiment [1], the activity change is -8.86% and the call was inactive. In experiment [2], the activity change was -8.02%.

Take `Cc1ccc(-n2c(SCC(N)=O)nnc2-c2cnccn2)cc1`: in experiment [1], the activity change is -6.07% and the outcome was inactive. Besides, in experiment [2], the activity change was -24.8%.

For the molecule `COc1ccc(C)c2sc(N(CCN(C)C)C(=O)c3ccc(S(=O)(=O)N(C)c4ccccc4)cc3)nc12`, the activity change in experiment [1] is -16.8%; in experiment [2] it was 11%. Further, the molecule was classed as inactive in experiment [1].

As for `CCCc1nc2ccc(Br)cn2c1Cc1cccc(Cl)c1`, the activity change in experiment [1] is -8.44%; in experiment [2] it was 4.58%. Also, the outcome in experiment [1] was inactive.

Take `CS(=O)(=O)c1ccc(Cl)c(NC(=O)COC(=O)c2c(Cl)cccc2Cl)c1`: in experiment [1], the activity change is -7.03% and the result was inactive. Besides, the activity change in experiment [2] was -3.81%.

`COc1ccc(Cc2c(-c3cccc(Cl)c3)nc3ccc(Cl)cn23)c(C)c1`: the results for the activity change in experiment [1] and in experiment [2] were -9.93% and 1.24%, respectively. Also, the molecule was called inactive in experiment [1].

Consider `OC1CCN(c2c3c(nc4cc(-c5cccc(F)c5)nn24)CCCC3)CC1`, for which the activity change in experiment [1] is -19%; in experiment [2], -5.04%. Moreover, the call in experiment [1] was inactive.

On to `CN(Cc1ccccc1NS(=O)(=O)c1ccc(Cl)cc1)C1CCCCC1`, for which, in experiment [1], the activity change was determined as 4.68% and the result was inactive. Also, the activity change in experiment [2] turned out to be 25.7%.

Regarding `O=C1c2ccccc2CSc2c(O)cccc21`, in experiment [1], the activity change was -41.7% and the molecule was classed as inactive. The activity change in experiment [2] was -51.2%.

As for `CCN(CC)CCNC(=O)c1cc2cc3ccc(OC)cc3nc2o1`, in experiment [1], the activity change is -17.2% and the molecule was classed as inactive. Further, in experiment [2], the activity change is -1.99%.

On to `C[C@H](CO)N1C[C@H](C)[C@@H](CN(C)C(=O)CCCN(C)C)OCCCC[C@H](C)Oc2ccc(NC(=O)Nc3cccc4ccccc34)cc2C1=O`, for which, in experiment [1], the activity change stood at 1.54% and the result was inactive. Further, in experiment [2], the activity change was -2.48%.

For the molecule `COc1ccccc1NC(=O)COC(=O)Cc1c[nH]c2ccccc12`, in experiment [1], the activity change is -29.2% and the outcome was inactive. The activity change in experiment [2] is -34.7%.

Regarding `NC(=O)c1ccsc1NC(=O)COC(=O)Cc1ccc(F)cc1`, in experiment [1], the activity change was -13.5% and the outcome was inactive. Moreover, the activity change in experiment [2] was -23.2%.

With `COc1cccc(C(=O)Nc2nnc(S(=O)(=O)N(C)Cc3ccccc3)s2)c1`, in experiment [1], the activity change is -30.6% and the molecule was classed as inactive. The activity change in experiment [2] is -13.1%.

With `Cc1noc(C)c1NC(=O)Nc1ccc2c(c1)C(=O)N([C@H](C)CO)C[C@@H](C)[C@@H](CN(C)C(=O)Nc1ccc3c(c1)OCO3)OCCCC[C@@H](C)O2`, in experiment [1], the activity change is -6.3% and the molecule was classed as inactive. Moreover, the activity change in experiment [2] was -16.3%.

Turning to `CC(NC(=O)c1c(N)[nH]c(C(=O)c2ccccc2)c1-c1ccccc1Br)c1cccc2ccccc12` (centres undefined), in experiment [1], the activity change was -15.6% and the molecule was classed as inactive. Further, in experiment [2], the activity change was 41.2%.

For `COC(=O)CN1C(=S)N(c2ccc(F)cc2)C(=O)C1CC(=O)Nc1ccc(F)cc1` (centres undefined), the activity change in experiment [1] was -1.47%; in experiment [2], -5.83%. Besides, the outcome in experiment [1] was inactive.

In the case of `COc1cc(OC)cc(C(=O)N[C@H](C(=O)OCC(=O)Nc2ccc(F)c(F)c2F)C(C)C)c1`, in experiment [1], the activity change is -1.83% and the result was inactive. The activity change in experiment [2] is -9.06%.

Take `O=C(NCc1ccccc1)c1ccc(-c2cn[nH]c2)c2ccoc12`: in experiment [1], the activity change was -21.8% and the molecule was called inactive. Also, the activity change in experiment [2] is -23.8%.

As for `CCC(=O)Nc1nc2c(OC)ccc(OC)c2s1`, in experiment [1], the molecule was classed as inactive. In experiment [2], the activity change is -14.1%.

Consider `O=C(Nc1cccc(Cl)c1)N1C[C@@H]2[C@H](c3ccccc31)[C@@H](CO)N2C(=O)c1cccnc1`, for which, in experiment [1], the activity change stood at 7.11% and the result was inactive. For the same molecule, the activity change in experiment [2] was determined as 2.16%.
